Compound activity from PubChem BioAssay.
Sampled rows, rich in hits. Any-hit rate of the full collection: about 4.8%.
DAX1 inh-1: inhibitors of human orphan nuclear receptor DAX1 (NR0B1) | inhibition, % at 6.75 µM | hit rate 0.99% among 340,000 | P51843 | HEK293 Gal4-DAX1 luciferase reporter, luminescence;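 active means inhibition above the mean over all tested compounds plus 3 SD, cut at about 4.2% in these data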;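 further: 0% = DAX1-transfected cells with DMSO and 100% = empty-vector control cells with DMSO; inhibition shows as a rise in luminescence from relieved DAX1 repression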
hgDAF12 agonist: agonists of H. glycines DAF-12 nuclear receptor; hit rate 1.8% among 370,000; HEK293 GAL4-hgDAF12 UAS-luciferase reporter, agonist luminescence; normalized to butyrate control; activation, % at 6.8 µM;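 active means activation above a cutoff set at the mean of all screened compounds plus 3 SD, cut at about 10% in these data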;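 further: 0% = DMSO wells and 100% = sodium butyrate wells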
DAX1 inh-2: DAX1 (NR0B1) inhibition, primary screen; HEK293T StAR-luciferase reporter, SF-1/DAX-1 repression relief; inhibition, % at 6.8 µM; hit rate 1.1% among 370,000; AID 652010;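 active means inhibition above the mean over all tested compounds plus 3 SD, cut at about 3.6% in these data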;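 further: 0% = DAX-1 cells with DMSO and 100% = cells lacking DAX-1 with DMSO; higher inhibition means more luminescence from relief of DAX-1 repression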
ssDAF-12 act: activators of S. stercoralis DAF-12 nuclear receptor. hit rate 1% among 370,000. activation, % at 6.8 µM. HEK293 ssDAF-12/GRIP1 lit1-tk-luc reporter, luminescence; % of 3 µM dafachronic acid response;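 active means activation above the mean over all tested compounds plus 3 SD, cut at about 0.9% in these data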;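 further: 0% = DMSO-only wells and 100% = 3 µM delta7-dafachronic acid wells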
SMARCA2 activ: activators of SMARCA2 function | MG213 cells, MMTV-luciferase reporter, dexamethasone, overnight | activation, % at 9.1 µM | hit rate 1% among 370,000 | AID 652017; in the data active means activation above about 7.8%;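 further: 0% = vehicle wells and 100% = reference activator wells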
hcDAF-12 act: activators of H. contortus DAF-12 nuclear receptor; activation, % at 6.8 µM; AID 652067; HEK293 hcDAF-12 lit1-tk-luc reporter, luminescence; 0% DMSO, 100% Δ7-dafachronic acid; hit rate 1.4% among 370,000;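 active means activation above the mean of all tested compounds plus 3 SD, cut at about 5.5% in these data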;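 further: 100% = response to 3 µM Δ7-dafachronic acid high control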
DAX1 inh confirm: NR0B1 (human) inhibition, confirmation; inhibition, % at 6.8 µM; shares compounds with DAX1 inh-2; HEK293T StAR-promoter luciferase reporter, SF-1/DAX-1 repression; AID 652134; hit rate 87% among 2,400;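 active means inhibition above the average of every tested compound plus 3 SD, cut at about 3.8% in these data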;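 further: 0% = DAX-1 cells with DMSO and 100% = no DAX-1 control cells with DMSO; active compounds raise luminescence by relieving repression of the StAR reporter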
SF1 AF2mut Luc: nonselective inhibitor or artifact in SF-1 mutant DAX1 counter-screen. hit rate 78% among 2,400. shares compounds with DAX1 inh-2. HEK293 StAR-luciferase, SF-1 AF2 mutant, luminescence. inhibition, % at 6.8 µM. AID 652136;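 active means inhibition above the mean of all tested compounds plus 3 SD, cut at about 3% in these data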;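 further: 0% = DAX-1 transfected cells with DMSO and 100% = cells without DAX-1 with DMSO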
LXRb hcDAF ctr: LXR-beta agonism as hcDAF-12 counter-screen | shares compounds with hcDAF-12 act | HEK293 Gal4-LXR tk-luc reporter, luminescence, 24 h; normalized: DMSO 0%, positive control 100% | activation, % at 6.8 µM | 3,400 tested, under 10 active;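 active means mean percent activation of the reporter above a cutoff set as the average over tested compounds plus their standard deviation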
Target sequence (P55055 whole entry, looked up, the tested form may be a part): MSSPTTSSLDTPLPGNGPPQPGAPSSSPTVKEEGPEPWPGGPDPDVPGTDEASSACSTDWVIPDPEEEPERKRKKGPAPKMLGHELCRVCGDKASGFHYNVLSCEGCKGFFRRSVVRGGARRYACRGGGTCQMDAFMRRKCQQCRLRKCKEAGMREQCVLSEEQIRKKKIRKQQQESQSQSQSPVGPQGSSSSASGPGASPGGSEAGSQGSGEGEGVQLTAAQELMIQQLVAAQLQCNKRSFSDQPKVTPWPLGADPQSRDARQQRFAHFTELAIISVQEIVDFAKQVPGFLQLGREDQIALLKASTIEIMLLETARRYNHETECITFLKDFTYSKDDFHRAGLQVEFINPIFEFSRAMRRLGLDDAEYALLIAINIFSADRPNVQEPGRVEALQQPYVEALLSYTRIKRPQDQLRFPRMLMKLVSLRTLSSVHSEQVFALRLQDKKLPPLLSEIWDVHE
hcDAF12 ag: hcDAF-12 agonism, confirmation assay. shares compounds with hcDAF-12 act. HEK293 hcDAF-12 lit1-tk-luc reporter, luminescence; % of Δ7-dafachronic acid response. activation, % at 6.8 µM. hit rate 61% among 3,400. AID 743032;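 active means mean activation across triplicate tests above the threshold derived from the earlier primary screen, cut at about 5.5% in these data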;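 further: 0% = DMSO only wells and 100% = 3 µM Δ7-dafachronic acid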
hgDAF12 conf: confirmation of H. glycines DAF-12 agonists; HEK293 GAL4-hgDAF12 luciferase reporter, agonist mode; percent of butyrate response; shares compounds with hgDAF12 agonist; hit rate 80% among 3,300; activation, % at 6.8 µM;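 active means mean activation over triplicate wells above the hit cutoff derived from the earlier primary screen, cut at about 11% in these data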;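 further: 0% = DMSO low control and 100% = 2 mM sodium butyrate high control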
LXRb DAF12 ctr: counter-screen for DAF-12 agonists: agonists of human LXR-beta. shares compounds with hgDAF12 agonist. HEK293 Gal4-LXR luciferase reporter, 24 h. activation, % at 6.8 µM. 3,300 tested, under 10 active. AID 743051;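 active means mean activation of the triplicate above a set limit carried over from the primary screen, none filed active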
* = called active by the depositor; nt = no result shown.

SMILES	DAX1 inh-1	hgDAF12 agonist	DAX1 inh-2	ssDAF-12 act	SMARCA2 activ	hcDAF-12 act	DAX1 inh confirm	SF1 AF2mut Luc	LXRb hcDAF ctr	hcDAF12 ag	hgDAF12 conf	LXRb DAF12 ctr
O=C(Nc1ccc(NC(=O)c2cc3ccccc3o2)cc1)c1ccco1	-1	-2	0	-2	0	-3	nt	nt	nt	nt	nt	nt
COc1ccc(N2C(=O)c3ccccc3NC2(C)C)cc1	0	28*	7.6*	-1	4	3	3	1	nt	nt	9	0
CC1=C(C(=O)N2CCCCCC2)CC(CC(=O)NCCCN(C)C)C(=O)N1Cc1ccc(C(C)(C)C)cc1 (centres undefined)	nt	4	0	0	-4	0	nt	nt	nt	nt	nt	nt
O=C(NNC(=S)Nc1ccccc1Cl)c1ccccc1	3	14*	15*	1	5	3	12*	8.2*	nt	nt	18*	1
CCC(C)(C)NC(=S)Nc1ccc(-c2nc3ccc(C)cc3s2)cc1	1	20*	8.4*	0.9*	1	9.1*	16*	7.6*	1	5.7*	19*	1
COc1ccc(/C=C/C(=O)O/N=C(\N)c2ccccn2)cc1OC	1	29*	6.2*	0	8	7.2*	5.4*	3.0*	1	4	11*	1
O=C(Cc1cccc(NC(=O)C2CCCN(C(=O)C3CCCCC3)C2)c1)Nc1cccc(C(=O)N2CCOCC2)c1 (centres undefined)	-1	-1	0	0	-1	-1	nt	nt	nt	nt	nt	nt
CCOC(=O)C1=C(N)c2ccccc2CC1C1CCCC1 (centres undefined)	1	2	0	-2	-2	0	nt	nt	nt	nt	nt	nt
Cc1ccc(-n2nc3c(=O)n(CCCC(=O)NCc4ccccc4Cl)nc(C)c3c2C)cc1	-1	-1	1	-1	1	0	nt	nt	nt	nt	nt	nt
N/C(=N\OC(=O)c1cccs1)c1cccc(Br)c1	3	9	2	0	3	2	nt	nt	nt	nt	nt	nt
COc1ccccc1OCC(=O)Nc1ncc(C)s1	1	17*	10*	0	1	5	8.5*	6.7*	nt	nt	15*	1
Cc1ccc(N2CC(C(=O)OCC(=O)c3ccc(C)c([N+](=O)[O-])c3)CC2=O)cc1 (centres undefined)	1	3	3	0	-4	-1	nt	nt	nt	nt	nt	nt
CC(=O)Nc1ccc(N2CC(C)(C)C2=O)cc1	2	1	0	-1	-3	-1	nt	nt	nt	nt	nt	nt
CCn1cc(Br)c(C(=O)NC(C)c2ccccc2)n1 (centres undefined)	0	0	0	-1	-2	-2	nt	nt	nt	nt	nt	nt
Cc1ccnc(NC(=O)COc2ccc3c(c2)CCC3)c1	-3	14*	14*	0	4	5	12*	4.2*	nt	nt	12*	1
O=C(Nc1ccccc1)Nc1ccc2c(c1)CCC2	2	16*	10*	1	3	5	7.5*	5.0*	nt	nt	15*	1
